HTT ATP protect: Huntington cell model cytoprotection by ATP luminescence; AID 1471; Potency, µM (doses to about 56.4 µM), for the others: cytoprotection (ATP increase), hits mostly activators; PC12 HTT-Q103 induced, cytoprotection, ATP luminescence, 40 h; 230,000 tested, 0.14% active; active = well fitted curve in the direction sought with a large enough effect; inconclusive = small, poorly fitted or top-dose-only effect, or another doubt; inactive = no such curve, though single readings can be large; an effect the other way counts as inactive or inconclusive; note: % of control where 0% means no effect; nearly all actives have a fitted effect of over 45% in size
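Rat PC12, Q103 Htt exon1-GFP fusion, ecdysone promoter; tebufenozide inducer 100 nM final; compound titration; qHTS, 1500 cells/well; ATPlite luminescent read.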
HTT aggregate: mutant huntingtin aggregation inhibition | 220,000 tested, 1.1% active | PC12 HttQ103-GFP aggregates, Acumen cytometry, 40 h | AID 1688 | Potency, µM (doses to about 46.1 µM), for the others: at the highest dose activity change, negative = inhibition, actives largely listed as inhibitors; active = well fitted curve in the direction sought with a large enough effect; inconclusive = small, poorly fitted or top-dose-only effect, or another doubt; inactive = no such curve, though single readings can be large; an effect the other way counts as inactive or inconclusive; note: % is set by controls: 0 for no effect and ±100 for the full control effect; nearly all actives have a fitted effect of over 60% in size
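PC12 cells stably carrying ecdysone-inducible HTT exon 1 Q103–GFP were induced with tebufenozide (100 nM final) and treated with library compounds in titration. GFP aggregates in lysates were counted by laser scanning cytometry.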
Lamin A splicing: changes lamin A minigene splicing in HeLa cells; 200,000 tested, 0.01% active; HeLa LMNA splicing GFP/RFP minigene ratio, 48 h; AID 1487; Potency, µM (top dose mostly 46.1 µM), inactives show at the highest dose ratio change, negative = inhibition, actives largely listed as inhibitors; active = well fitted inhibition curve with a large enough effect in the signal ratio, with a control signal flat, not every such curve was filed as active; inconclusive = small, poorly fitted or top-dose-only effect, or effect the other way, or a change in a side signal; the % refers to the signal ratio; note: % is set by controls: 0 for no effect and ±100 for the full control effect
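S3 HeLa cells stably expressing lamin A-EGFP splicing minigene plus DsRed2, 600 cells/well, 48 h compound exposure at 37C. Laser-scanning cytometry; analysed as GFP (500-530 nm)/RFP (575-640 nm) total intensity ratio; 0.5% DMSO vehicle.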
ALDH1A1 inh: blocks purified human ALDH1A1 activity | Purified ALDH1A1, NADH fluorescence, propionaldehyde substrate | 220,000 tested, 7.3% active | P00352 | Potency, µM (top dose mostly 75.3 µM), for inactives: at the highest dose activity, negative = inhibition, hits mostly inhibitors;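 note: plate controls were no enzyme wells and a reference inhibitor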
Target sequence (P00352 whole entry, looked up): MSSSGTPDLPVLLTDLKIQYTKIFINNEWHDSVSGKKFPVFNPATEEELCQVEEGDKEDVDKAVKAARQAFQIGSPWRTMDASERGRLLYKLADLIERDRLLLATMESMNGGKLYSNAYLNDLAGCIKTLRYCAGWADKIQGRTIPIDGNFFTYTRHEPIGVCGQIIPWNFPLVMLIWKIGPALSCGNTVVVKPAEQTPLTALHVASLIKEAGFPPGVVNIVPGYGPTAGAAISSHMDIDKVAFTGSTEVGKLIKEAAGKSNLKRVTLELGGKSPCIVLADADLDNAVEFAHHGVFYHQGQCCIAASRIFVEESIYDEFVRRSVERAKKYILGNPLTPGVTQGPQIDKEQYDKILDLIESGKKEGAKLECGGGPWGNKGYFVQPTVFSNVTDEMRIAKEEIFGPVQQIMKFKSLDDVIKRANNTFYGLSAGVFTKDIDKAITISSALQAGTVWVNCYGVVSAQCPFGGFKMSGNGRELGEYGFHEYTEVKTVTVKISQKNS
HPGD block: inhibitors of human 15-hydroxyprostaglandin dehydrogenase (HPGD) | P15428 | purified HPGD, NADH fluorescence kinetic, PGE2 substrate | Potency, µM, inactives show at the top dose activity change, negative = inhibition, usual class: inhibitors | 150,000 tested, 4.3% active; note: % is set by controls: 0 for no effect and ±100 for the full control effect
Target sequence (P15428 whole entry, looked up): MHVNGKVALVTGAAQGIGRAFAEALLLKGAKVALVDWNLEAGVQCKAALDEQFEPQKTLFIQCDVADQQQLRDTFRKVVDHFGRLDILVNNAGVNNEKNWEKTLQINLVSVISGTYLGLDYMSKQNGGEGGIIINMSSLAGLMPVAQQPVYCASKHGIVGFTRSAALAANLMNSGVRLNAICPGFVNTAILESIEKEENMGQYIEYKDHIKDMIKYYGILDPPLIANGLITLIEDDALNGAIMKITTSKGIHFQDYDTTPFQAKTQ
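NADH formation kinetics: reaction with 30 uM PGE2 and 1 mM NAD+ (final), 20 nM enzyme, Tris-HCl pH 8 with Tween 20, after 15 min compound preincubation at room temperature. Fluorescence change, last versus first of five reads.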
Numbers without * were called inactive; ? = inconclusive; nt = not tested or not shown; [ ] = dose if it differs, or a comment. This is a sample that favours compounds with a hit; in the whole collection about 8.8% have one here. Unless noted, calls come from the whole dose curve; as a rule, active = well fitted inhibition curve with a large enough effect (not every such curve was filed as active); inconclusive = small, poorly fitted or top-dose-only effect, or another doubt; inactive = no such curve, though single readings can be large or run the other way. Potency is the fitted concentration of half-maximal effect.

SMILES	HTT ATP protect	HTT aggregate	Lamin A splicing	ALDH1A1 inh	HPGD block
O=C1ON=C(c2cccc([N+](=O)[O-])c2)/C1=C/c1ccc(O)cc1	-43.5%	7.9%	-7.5%[9.22 µM]	10µM*	nt
Cc1cccc(NC(=O)NCCc2ccc(Cl)cc2)c1	-18.2%	11.1%[9.22 µM]	6.3%[46 µM]	35.5µM*	nt
Cc1ccccc1-n1sc2cc(F)ccc2c1=O	7.7%[1.9 µM]	?	?	0.562µM*	nt
Cc1ccc(S(=O)(=O)n2nc(C)cc2C)cc1	8.9%	18.4%	3.8%	9.0%	-5.2%
CC(=O)c1cccc2c(O)c(C3=Nc4ccccc4C3=O)[nH]c12	-14.7%[1.9 µM]	5.4%	?	?	14.1µM*
NS(=O)(=O)c1ccc(NC(=S)N2CCN(c3ccc(Cl)c(Cl)c3)CC2)cc1	nt	-24.0%	?	-9.1%	-6.6%
COc1ccc(C(=O)c2ccc(Br)cc2)c2ccccc12	?	-1.8%	-2.3%	5.0%	?
O=C(CO/N=C/c1ccccc1O)N1CCc2ccccc21	8.9%[10 µM]	3.6%	-3.5%	10µM*	-7.8%
COc1ccc(-n2c(C)cc(C=O)c2C)cc1Cl	-21.8%	5.2%	6.1%	1µM*	17.8µM*
O=C(Nc1ccccc1)O/N=C/c1ccccc1Cl	3.3%[10 µM]	20.7%	6.5%	?	39.8µM*
Cc1cc(=O)n(Cc2ccc(F)cc2Cl)c2c1c(C)nn2C	nt	nt	-0.4%[46 µM]	nt	nt
Cc1nn(-c2ccccc2)c2c1C1(C(=O)N3c4c(cccc41)C(C)CC3(C)C)C(C#N)=C(N)O2 (stereo unspecified)	25.7%	?	-8.1%	0.251µM*	-27.2%
CC(=O)Nc1ccc(NC(=O)c2ccc(C3SCC(=O)N3CCc3ccccc3)cc2)cc1 (stereo unspecified)	49.1%[0.074 µM]	16.1%	?	25.1µM*	-16.8%
CCOC(=O)c1c(C)nc(C)c(C(=O)OCC)c1-c1ccc(OC)cc1	2.2%[10 µM]	28.9%[9.22 µM]	-4.4%	-3.8%	-2.5%
CC(C)(C)NC(=O)c1oc2ccccc2c1COc1ccccc1	1.5%[10 µM]	-0.1%	-21.7%	0.8%	-23.5%
CCCCn1c(-c2ccco2)n[nH]c1=S	17.8%[10 µM]	1.8%	?	?	?
N#Cc1c(Nc2ccccc2)sc(C(=O)c2ccccc2)c1N	19.5%[10 µM]	-5.0%	-8.2%	12.6µM*	-29.2%
O=C(CSc1nnnn1C1CCCCC1)NCc1cccs1	14.3%[10 µM]	7.8%[9.22 µM]	-7.5%[46 µM]	-4.0%	nt
O=c1[nH]c2ccc(Cl)cc2c(-c2ccccc2)c1SC(=S)N1CCCCC1	-8.6%	?	6.5%	25.1µM*	?
CN(C)S(=O)(=O)c1ccc2[nH]cc(/C=C/c3nc4ccccc4c(=O)n3-c3ccccc3)c2c1	-63.1%	?	?	?	256.5%
CCOc1ccccc1N/C=C/C(=O)C(C)(C)C	-14.7%	12.9%	-1.3%	-5.4%	-18.6%
CCC(C)NC(=O)c1cc(Sc2cccc(Cl)c2)nc2ccccc12 (stereo unspecified)	nt	nt	-8.5%[46 µM]	nt	nt
CCOC(=O)CNC(=O)CSc1nnc(-c2ccc(OC)cc2)n1CC	31.5%[10 µM]	11.1%	-12.5%	4.8%	0.1%
COC(=O)/C=C1\S/C(=N/N=C/c2ccc(Cl)cc2)NC1=O	10.1%[10 µM]	9.3%[9.22 µM]	nt	nt	nt
COc1ccc(-c2noc(CSc3nc(-c4ccccc4)cc(=O)[nH]3)n2)cc1	24.0%[10 µM]	?	5.5%	-0.9%	-13.6%
SMILES	HTT ATP protect	HTT aggregate	Lamin A splicing	ALDH1A1 inh	HPGD block
Cc1ccc(C)c(NC(=O)C(CC(C)C)N2Cc3ccccc3C2=O)c1 (stereo unspecified)	nt	nt	9.0%[46 µM]	nt	nt
CCN(CC)S(=O)(=O)c1ccc(Cl)c(C(=O)Oc2cccnc2)c1	-5.1%	16.3%	7.1%	14.1µM*	-25.6%
O=C(Nc1ccc(C(=O)N2CCN(c3ccccc3F)CC2)cc1)c1nsc2ccccc12	nt	nt	-13.3%[46 µM]	nt	nt
Cc1ccc(C(=O)NCc2ccco2)cc1Br	16.3%[10 µM]	-22.0%	-0.5%	?	-29.6%
CC(C)(C)OC(=O)N1CCC(c2c(C(=O)N3CCC(c4ccccc4)C3)cnn2-c2cccc(Cl)c2)CC1 (stereo unspecified)	nt	nt	-13.6%[46 µM]	nt	nt
CN(C(=O)Cn1nnc(-c2cccc(C(F)(F)F)c2)n1)C1CCCCC1	3.6%	-7.4%	9.5%	35.5µM*	-7.6%
Cc1nc2sc(C(N)=O)c(N)c2c2c1CCCC2	-13.4%[10 µM]	1.78µM*	nt	nt	nt
CC(C)C(=O)NC(c1ccccc1)c1cc([N+](=O)[O-])c2cccnc2c1O (stereo unspecified)	-8.1%[10 µM]	8.91µM*	?	-5.8%	-13.0%
CCN(CC)c1ccc(C=Nc2cc(C)cc(C)c2)c(O)c1	nt	7.6%	-2.1%	14.1µM*	-23.5%
CCN(c1cccc(C)c1)S(=O)(=O)c1ccc(OC)c([N+](=O)[O-])c1	2.2%[10 µM]	-6.9%[9.22 µM]	28.9%[46 µM]	25.1µM*	nt
O=C1/C(=C/c2ccc(C(=O)O)cc2)CCC/C1=C\c1ccc(C(=O)O)cc1	nt	?	19.3%	-1.3%	20µM*
CCOc1ccc(CC(=O)C2C(=O)CC(C)(C)CC2=O)cc1OCC	5.6%	?	0.4%	7.94µM*	-15.9%
O=C(Nc1ccc2c(c1)OCO2)c1cc(-c2cccnc2)nc2ccccc12	-40.4%	-15.3%	-13.9%[46 µM]	7.94µM*	nt
Cc1cc(C)c2c(=O)c(C#N)coc2c1	11.7%[10 µM]	5.1%[9.22 µM]	nt	10µM*	nt
Cc1ccccc1-c1cc(C(=O)Nc2sc(C(=O)OC(C)C)c(C)c2C#N)c2ccccc2n1	-37.7%	4.47µM*	?	8.91µM*	15.8µM*
CCn1cc(C(=O)NCCc2ccccc2)c(=O)c2cc(S(=O)(=O)N3CCCC3)ccc21	18.1%	-13.9%	nt	31.6µM*	nt
COC(=O)Cc1c(C)c2ccc(OCC(C)=O)c(C)c2oc1=O	-45.5%	-3.7%	-10.3%	?	?

Bioassay records deposited in PubChem by National Center for Advancing Translational Sciences (NCATS).
